Many of the other results were omitted from the sample, so hits are more common in it than they were.
HT1080 IDH1KD tx: qHTS for induction of synthetic lethality in tumor cells producing 2HG: qHTS for the HT-1080-IDH1KD cell line | hit rate 2% among 360,000 | Potency, µM (doses to about 46.1 µM), for the others: at the highest dose activity, negative = toxicity, most hits filed as cytotoxic | HT-1080 IDH1 knockdown viability, ATP luminescence, 48 h;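 note: potency is the fitted concentration of half-maximal effect; 0% = DMSO wells and -100% = cell-free medium wells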
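After a 2 h attachment period, IDH1KD HT-1080 cells took pin-transferred compound for 48 h at 37 °C; ATP-based luminescence after 10 min room-temperature reagent incubation reported viability.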
IL-1B inflam inh: qHTS for Inhibitors of Inflammasome Signaling: IL-1-beta AlphaLISA Primary Screen. activity change, % at 57.5 µM. THP-1 LPS/ATP IL-1B secretion, AlphaLISA, 16 h; hits give low values. hit rate 4.7% among 360,000. AID 743279, 2014; in the data active = activity change below about -50%; inconclusive = mostly about -30% to -49%
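THP-1 cells pretreated 1 hr with compounds (up to 57.5 uM final), then stimulated with LPS (250 ng/mL final) plus ATP (1.25 mM final); secreted IL-1B measured by AlphaLISA after 16 hr, decreased signal indicating inhibition.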
12-LOX inh: Primary qHTS assay for inhibitors of human arachidonate 12S-lipoxygenase (ALOX12): Round 2 | hit rate 1.1% among 580,000 | AID 1671190, 2021 | Potency, µM (doses to about 108 µM), for the others: top-dose activity change, negative = inhibition, actives largely listed as inhibitors | Polyunsaturated fatty acid lipoxygenase ALOX12 (Homo sapiens), P18054 | purified 12hLO, xylenol orange hydroperoxide absorbance; note: potency is the fitted concentration of half-maximal effect
Target sequence (P18054 whole entry, looked up): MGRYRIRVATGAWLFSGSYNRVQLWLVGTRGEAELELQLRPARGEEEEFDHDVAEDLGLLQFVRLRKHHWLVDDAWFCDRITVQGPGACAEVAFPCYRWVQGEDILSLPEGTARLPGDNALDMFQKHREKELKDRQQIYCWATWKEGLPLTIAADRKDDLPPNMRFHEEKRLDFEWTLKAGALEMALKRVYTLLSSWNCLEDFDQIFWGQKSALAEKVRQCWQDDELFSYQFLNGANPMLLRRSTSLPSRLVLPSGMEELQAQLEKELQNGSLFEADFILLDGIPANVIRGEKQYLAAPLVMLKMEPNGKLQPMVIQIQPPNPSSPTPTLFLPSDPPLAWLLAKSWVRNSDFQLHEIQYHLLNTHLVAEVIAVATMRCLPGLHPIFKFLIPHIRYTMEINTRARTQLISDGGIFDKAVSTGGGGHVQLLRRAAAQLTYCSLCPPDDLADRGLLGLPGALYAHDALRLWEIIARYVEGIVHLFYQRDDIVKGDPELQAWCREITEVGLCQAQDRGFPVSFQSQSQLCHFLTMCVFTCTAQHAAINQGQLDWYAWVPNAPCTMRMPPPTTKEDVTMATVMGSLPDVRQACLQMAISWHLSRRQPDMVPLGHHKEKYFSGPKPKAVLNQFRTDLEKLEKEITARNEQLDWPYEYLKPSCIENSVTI
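Hydroperoxide product was detected by ferrous iron/xylenol orange as the 573 to 405 nm absorbance ratio. Arachidonic acid at 40 uM (final) was turned over for 30 min at room temperature by 150 nM human 12hLO, pH 7.0 Hepes buffer, after 15 min compound preincubation.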
TDP1 cell noCPT: qHTS for Inhibitors of human tyrosyl-DNA phosphodiesterase 1 (TDP1): qHTS in cells in absence of CPT; hit rate 15% among 420,000; AID 686978, 2013; DT40 Tdp1-/- hTDP1 cells, no CPT, ATP luminescence, 48 h; Potency, µM (titrated, usually from 46.2 µM), without a hit: top-dose activity change, negative = growth inhibition, actives largely listed as inhibitors; note: potency is the fitted concentration of half-maximal effect; nearly all actives have a fitted effect of over 55% in size
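DT40 Tdp1-/-;hTDP1 cells, no CPT (DMSO vehicle only), 400 cells/well; compounds pin-transferred; ≥48 hr, 37 °C; CellTiter-Glo 30 min RT dark, luminescence read.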
HT1080NT lethal: qHTS for induction of synthetic lethality in tumor cells producing 2HG: qHTS for the HT-1080-NT fibrosarcoma cell line | HT-1080-NT fibrosarcoma viability, CellTiter-Glo ATP luminescence, 48 h | Potency, µM (highest dose often 46.1 µM), for inactives: at the top dose activity, negative = less viability, most hits filed as cytotoxic | hit rate 1.6% among 360,000;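 note: NT is the 2HG producing partner of a matched IDH1 knockdown line; potency is the fitted concentration of half-maximal effect; 0% = DMSO-treated cells and -100% = media-only wells without cells; nearly all actives have a fitted effect of over 55% in size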
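A 48-hour cytotoxicity screen used HT-1080-NT cells plated 2 hours before compound delivery. ATP-based CellTiter-Glo luminescence measured viability, normalized to DMSO and no-cell controls.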
TDP1 cell CPT: qHTS for Inhibitors of human tyrosyl-DNA phosphodiesterase 1 (TDP1): qHTS in cells in presence of CPT; chicken DT40 Tdp1-/-;hTDP1 cells + 20 nM CPT, ATP luminescence, 48 h; Potency, µM (series often up to 46.2 µM), for inactives: top-dose activity change, negative = growth inhibition, most hits filed as inhibitors; hit rate 12% among 420,000; AID 686979, 2013; note: potency is the fitted concentration of half-maximal effect; nearly all actives have a fitted effect of over 55% in size
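Chicken DT40 Tdp1-/- cells complemented with human TDP1, 400 cells/well, exposed to compounds plus 20 nM camptothecin for at least 48 h at 37 C; viability read as ATP content by CellTiter-Glo luminescence.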
* = called active by the depositor; ? = inconclusive; . = no result shown; ! = not confirmed by another sample; [ ] = dose if it differs, or a comment. Unless noted, calls come from the whole dose curve; as a rule, active = well fitted curve in the direction sought with a large enough effect; inconclusive = small, poorly fitted or top-dose-only effect, or another doubt; inactive = no such curve, though single readings can be large; an effect the other way counts as inactive or inconclusive. Unless noted, % is set by controls: 0 for no effect and ±100 for the full control effect.

SMILES | HT1080 IDH1KD tx | IL-1B inflam inh | 12-LOX inh | TDP1 cell noCPT | HT1080NT lethal | TDP1 cell CPT
CN(C)C(=O)[C@H]1CN2CCC1C[C@@H]2Cn1cc(-c2cccc(O)c2)nn1 (stereo partly drawn) | . | . | 2%[176 µM] | . | . | .
COc1cc(CNCCc2c[nH]c3ccccc23)cc(OC)c1 | ? | -80* | ? | 23µM* | ? | ?
CCCOc1cccc(CCN)c1 | . | . | -21% | . | . | .
Cc1cnc(CCN)n1C1CC1 | . | . | 99% | . | . | .
COc1ccccc1-n1c(-c2ccc(C)cc2)nc2ccccc2c1=O | -16% | 1 | 0% | 12µM* | -9% | ?
O=C(Cc1c[nH]c2ccccc12)NNCc1ccc(N(CCCl)CCCl)cc1 | -15% | 16 | -27% | 0.92µM* | -7% | 0.52µM*
COc1cccc(NC(=O)CSC2=Nc3ccccc3C3=NC(CCC(=O)NCCc4ccccc4)C(=O)N23)c1 (stereo not drawn) | . | . | 2% | 21µM* | . | 21µM*
Cc1oc(-c2ccccc2Cl)nc1CN1C(=O)CN=C(c2ccccc2)c2ccccc21 | -13% | ? | 18% | 21µM* | 2% | ?
O=C(Nc1ccc2nc(-c3cccs3)c(-c3cccs3)nc2c1)NC1CC1 | ? | ? | ? | 18µM* | ? | ?
COc1ccc(C2SCC(=O)Nc3[nH]ncc32)cc1OC1CCCC1 (stereo not drawn) | . | . | -1% | . | . | .
COC(=O)C1=C(N)Oc2n[nH]c(-c3ccccc3)c2C12C(=O)N(C)c1ccccc12 (stereo not drawn) | . | . | -27% | . | . | .
Cc1ccc(CN2C[C@@H]3C(=O)N(C)C(=O)[C@@H]3C2)o1 | . | . | -6% | . | . | .
CCCCCSc1cc(O)c(C(CNC)C(C)C)cc1OC (stereo not drawn) | ? | -68* | ? | 16µM* | ? | ?
O=C1NC(=O)C(CCc2ccncc2)(CCc2ccccn2)C(=O)N1c1ccc(Br)cc1 (stereo not drawn) | -22% | 24 | 11% | 9.2µM* | -11% | 10µM*
Cc1ccc(C(=O)N2[C@H]3CC[C@@H]2c2cnc(-c4ccccc4)nc2C3)cn1 | . | . | 1% | . | . | .
CC(=O)OC1CCC2(C)C(CCC3C2CC(=O)C2(C)C3CC(N3CC3)C2C(C)=O)C1 (stereo not drawn) | -18% | -72* | 22% | 13µM* | -5% | 7.3µM*
O=[N+]([O-])c1ccc(N2CCOCC2)c2c1no[n+]2[O-] | 5.2µM* | -105* | -1% | 0.16µM* | 5.2µM* | 0.18µM*
CCOC(=O)c1ccc(S(=O)(=O)n2c(=O)oc3ccccc32)cc1 | 2% | 69 | ? | -22% | 5% | ?
O=C(CNC(=O)c1cccs1)OCC(=O)c1ccc([N+](=O)[O-])cc1 | 14% | -89* | -12% | ? | -2% | 16µM*
O=C(O)c1ccc(/C=C/c2nc3ccccc3c(=O)n2-c2ccc(Br)cc2)cc1 | -20% | ? | -32% | ? | -5% | -29%
CC(C)CCCn1c(O)c(/C=C2/C=CC=N2)c(=O)[nH]c1=O | 16µM* | -18 | -8% | 5.2µM* | 18µM* | 5.8µM*
CC(C)c1c(C(=O)NC(c2cccnc2)C(F)(F)F)cnn1-c1nccc(-c2cccs2)n1 (stereo not drawn) | . | . | 8% | 13µM* | . | ?
CCc1ccc(CNCCc2c[nH]c3ccccc23)cc1 | -1% | -52* | 0.89µM*! | 26µM* | -17% | ?
O=C1CO[C@H]2CN(Cc3ccccn3)C[C@H]2N1Cc1ccccn1 | . | . | 69%[176 µM] | . | . | .
COC(=O)C1=C(C)NC(C)=C(C(=O)O[C@H]2CCN(Cc3ccccc3)C2)[C@H]1c1cccc([N+](=O)[O-])c1 | . | . | . | 24µM* | . | ?
SMILES | HT1080 IDH1KD tx | IL-1B inflam inh | 12-LOX inh | TDP1 cell noCPT | HT1080NT lethal | TDP1 cell CPT
CC(=O)OC1CCC2(C)C3CCC4(C)C(=O)CCC4C3CC[C@H]2C1 (stereo partly drawn) | . | . | -9% | . | . | .
CSc1nc2ccccc2n1C(=O)Oc1ccccc1 | 1% | 4 | -6% | -18% | 11% | ?
CCCCOCCCN1C(C)=CC(=C2C(=O)NC(=S)NC2=O)C=C1C | 8% | -4 | -10% | 18% | 11% | -1%
Cc1cccc(-n2c(/C=C/c3c(C)[nH]c4ccccc34)nc3ccccc3c2=O)c1 | . | . | 0% | ? | . | ?
CN1C(=O)C(O)N=C(c2ccccc2)c2ccccc21 (stereo not drawn) | 0% | 10 | 91% | 15% | 1% | -10%
O=C1NC(=S)N(c2ccccc2F)C(=O)/C1=C\c1cccs1 | -17% | -91* | 32µM* | ? | 6% | 21µM*
COc1ccc(-n2nnnc2C(c2ccccc2)N2CCC(n3c(=O)[nH]c4ccccc43)CC2)cc1 (stereo not drawn) | ? | ? | ? | 15µM* | ? | 16µM*
O=C1NC(=O)N(c2ccc(Br)cc2)C(=O)/C1=C/c1ccsc1 | -2% | -17 | ? | -24% | -12% | -27%
Cc1cc(C(=O)N2CCC3(CC2)NCc2ccccc2-n2ccnc23)nn1C | . | . | 28% | . | . | .
CCN(CC)C(=O)c1ccc(NC(=O)c2ccc(N3CCCC3=O)cc2)cc1 | 10% | -14 | 342% | -4% | 2% | 9%
Cc1cc2c(N3CCC(N4C[C@@H]5CCN[C@@H]5C4)CC3)ncnc2s1 | . | . | 13% | . | . | .
COC1C(O)CC(OC2C(O)CC(OC3C(O)CC(OC4CCC5(C)C(CCC6[C@@H]5CC(O)C5(C)C(C7=CC(=O)OC7)CCC65O)C4)OC3C)OC2C)OC1C (stereo partly drawn) | . | . | 6% | . | . | .
COc1ccc2c(c1)/C(=C/c1cnc[nH]1)C(=O)N2 | 15µM*! | -111* | 10% | 1.2µM* | ? | 2.6µM*
CCOC(=O)c1c(C)n(Cc2ccccc2)c2ccc(OC)cc12 | . | . | 12% | . | . | .
O=C(CCN1CC2CCC(CC2)C1)c1cccs1 | ? | -29 | -11% | 4.1µM* | 20% | 2.1µM*
CCCNC(=O)N1CC2CN(C(C)C)CC(C1)O2 | . | . | 27% | . | . | .
CCCCCC[C@H]1C(=O)O[C@H](C)[C@H](NC(=O)c2cccc(NC=O)c2O)C(=O)O[C@@H](C)[C@@H]1OC(=O)CC(C)C | . | . | -12%[57.4 µM] | 0.019µM* | . | 0.017µM*

Bioassay records (PubChem BioAssay)
